Source: PubChem BioAssay (National Center for Advancing Translational Sciences (NCATS))
A selection: hits, their analogues and other compounds. The true share with any hit is near 7.9%.
MCF10A rerep: inducers of DNA re-replication in MCF 10A breast cells; MCF 10A DNA re-replication, Hoechst nuclear intensity, 48 h; Potency, µM (top dose mostly 46.1 µM), without a hit: top-dose activity, positive = re-replication, most hits filed as activators; hit rate 2.9% among 350,000; further: % of control where 0% means no effect; nearly all actives have a fitted effect of over 50% in size
KB-3-1 cytotox: kills parental KB-3-1 adenocarcinoma cells | KB-3-1 viability, CellTiter-Glo ATP luminescence, 72 h | Potency, µM (series often up to 46.1 µM), usual class: cytotoxic | hit rate 1.4% among 400,000 | AID 1347075; further: on the % scale 0 is the no-effect control and ±100 the full control effect; nearly all actives have a fitted effect of over 60% in size
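KB-3-1 cells, DMEM (no phenol red) + 10% FBS; compound by pin transfer, 72 h, 37 °C. Readout: CellTiter-Glo luminescence after 10 min. Data normalized, curve-fitted.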
SW480 rerep: DNA re-replication induction in SW480 cells | hit rate 1.8% among 340,000 | SW480 DNA re-replication, Hoechst DNA content imaging, 48 h | Potency, µM (titrated, usually from 46.1 µM), for inactives: top-dose re-replication activation, actives largely listed as activators; further: % of control where 0% means no effect; nearly all actives have a fitted effect of over 55% in size
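250 cells/well; 23 nL cpd via pin tool; 48 hr, 37 C, 5% CO2; Hoechst 40 min; imager read of total nuclear intensity, ex 405/em 500-530 nm.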
HT1080-NT tox: kills 2HG-producing HT-1080-NT fibrosarcoma cells. HT-1080-NT fibrosarcoma viability, CellTiter-Glo ATP luminescence, 48 h. Potency, µM (doses to about 46.1 µM), without a hit: at the top dose activity, negative = less viability, usual class: cytotoxic. hit rate 1.6% among 360,000;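 further: NT is the 2HG producing partner of a matched IDH1 knockdown line; 0% = DMSO-treated cells and -100% = media-only wells without cells; nearly all actives have a fitted effect of over 55% in size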
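750 cells/well, RPMI + 5% FBS; 2 h settle, compound pin-transfer, 48 h at 37 degrees C. CellTiter-Glo 10 min RT, luminescence. Normalized to DMSO and media-only wells.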
HT1080 IDH1KD tx: toxicity to HT-1080 IDH1 knockdown cells (counter line); AID 686971; hit rate 2% among 360,000; Potency, µM (top dose mostly 46.1 µM), for inactives: top-dose activity, negative = toxicity, most hits filed as cytotoxic; HT-1080 IDH1 knockdown viability, ATP luminescence, 48 h;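 further: 0% = DMSO wells and -100% = cell-free medium wells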
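CellTiter-Glo luminescence after 48 h compound exposure at 37 degrees C of IDH1-knockdown HT-1080 cells in 5% FBS RPMI. %Activity scaled between DMSO wells and cell-free media wells, with curves fitted and assigned curve classes.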
KB-V1 MDR tox: KB-V1 MDR subline cytotoxicity; KB-V1 MDR cells viability, CellTiter-Glo, 72 h; hit rate 3.4% among 400,000; Potency, µM (titrated, usually from 46.1 µM), usual class: cytotoxic; AID 1347076; further: on the % scale 0 is the no-effect control and ±100 the full control effect; nearly all actives have a fitted effect of over 60% in size
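Cytotoxicity via CellTiter-Glo luminescence after 72 h compound exposure at 37 degrees C. Cells: drug-selected KB-V1 line, DMEM phenol-red free plus 10% FBS. Compounds tested at multiple concentrations; normalized data fitted to concentration-effect curves.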
Starred values were filed as active, the others as inactive; i = inactive; ? = inconclusive; . = no result given. The call rests on the fitted dose curve; in most records, active means well fitted curve in the direction sought with a large enough effect; inconclusive means small, poorly fitted or top-dose-only effect, or another doubt; inactive means no such curve, though single readings can be large; an effect the other way counts as inactive or inconclusive. Potency means the concentration at half of the fitted maximal effect.

SMILES	MCF10A rerep	KB-3-1 cytotox	SW480 rerep	HT1080-NT tox	HT1080 IDH1KD tx	KB-V1 MDR tox
COc1ccc(C2NC(=O)N(C)C3=C2C(=O)N(c2cccc(Cl)c2)C3)cc1 (stereo not given)	.	i	.	.	.	i
COc1ccc(C(C[N+](=O)[O-])c2c(C)[nH]n(-c3ccccc3)c2=O)cc1 (stereo not given)	11.6µM*	i	?	?	-24.0%	i
CC1(C(=O)NCc2ccccc2)CSCC(=O)N1C1CCN(Cc2ccccc2)CC1 (stereo not given)	.	i	.	-19.1%	-9.1%	i
CCOc1ccc(NC(=O)Cn2c(=O)n(CCCCCC(=O)NCc3ccccc3)c(=O)c3sccc32)cc1	.	?	.	.	.	i
COc1ccc(-c2cccc(NS(=O)(=O)c3ccc([N+](=O)[O-])cc3)c2)nn1	13.1%	i	-6.7%	4.7%	5.8%	13µM*
CCN(CC)C1Oc2cc3c(cc2C(c2cc(OC)c(OC)c(OC)c2)C1C)OCO3 (stereo not given)	1.46µM*	1.16µM*	?	1.84µM*	1.46µM*	?
CC1=NNC(=O)/C1=C\c1cn(-c2ccccc2)nc1-c1cccs1	2.59µM*	i	4.11µM*	8.2µM*	8.2µM*	i
COc1ccc(C)cc1NC(=O)Cc1ccc(NC(=O)N2CCCCc3ccccc32)cc1	.	i	.	.	.	i
O=c1c2cc(N3CCOCC3)ccc2[nH]c(=S)n1Cc1ccccn1	?	i	-2.4%	3.9%	4.7%	i
COc1ccc(NC(=O)c2cc(C3CCCCN3C(=O)Cc3ccc(N(C)C)cc3)on2)c(C)c1 (stereo not given)	.	i	.	-14.0%	-1.9%	i
Cc1ccc(S(=O)(=O)Nc2ccccc2CNc2ccc(Br)cn2)cc1	?	23.1µM*	?	-16.1%	-24.2%	5.8µM*
CC(NNC(=S)N1CCN(c2ccccn2)CC1)c1nccc2ccccc12 (stereo not given)	?	?	?	-18.5%	?	0.461µM*
COc1cccc(C2=NOC(C(=O)NCc3ccccc3)C2)c1 (stereo not given)	1.64µM*	11.6µM*	?	?	?	?
CCOc1cccc(C(=O)Nc2cc(C)c(O)c(-c3nc4ncccc4o3)c2)c1	.	i	.	.	.	i
Cc1cc2cc3c(=O)[nH]c(=O)nc-3n(CC(O)C(O)C(O)CO)c2cc1C (stereo not given)	?	i	20.6µM*	-4.8%	-28.5%	i
COc1cccc(NC(=O)c2oc3ccc(S(=O)(=O)N4CCCCCC4)cc3c2C)c1	.	i	.	.	.	i
N#C/C(=N\Nc1cccc(C(F)(F)F)c1)C(=O)c1ccsc1	?	16.4µM*	-14.7%	4.61µM*	?	3.26µM*
Cc1ccc(-c2nnc(SCC(=O)N/N=C/c3c(C)nn(-c4ccccc4)c3C)n2-c2ccccc2)cc1	?	?	?	3.0%	-22.0%	14.6µM*
CC(C)(C)C(=O)NNC(=O)c1cc(C(C)(C)C)nn1Cc1ccccc1	-2.3%	?	-11.0%	-5.9%	-16.0%	i
O=C(CSc1nc2ccccc2c2nc3ccccc3n12)NCc1ccco1	-2.0%	i	-3.5%	-22.2%	-20.7%	?
N#Cc1ccccc1NC(=O)c1ccc2c(Cl)c3c(nc2c1)CCCC3	1.3%	i	-1.4%	7.1%	14.7%	8.2µM*
C[C@@H]1CN([C@@H](C)CO)C(=O)c2cc(Br)cnc2O[C@@H]1CN(C)S(C)(=O)=O	.	i	.	3.6%	3.0%	i
COc1ccc(OC)c(/C=N/NC(=O)c2[nH]nc3c2CCc2ccccc2-3)c1	23.1µM*	i	?	-9.8%	-8.2%	i
Cc1cc(C(=O)O/N=C(\N)c2ccc(C(C)(C)C)cc2)no1	3.7%	i	-8.7%	7.8%	0.2%	i
C=CCNC(=S)Nc1ccc(C)c(S(=O)(=O)N2CCCCC2)c1	3.5%	i	1.7%	0.0%	0.9%	?
SMILES	MCF10A rerep	KB-3-1 cytotox	SW480 rerep	HT1080-NT tox	HT1080 IDH1KD tx	KB-V1 MDR tox
COc1cccc(/C=N/n2c(N)c(S(=O)(=O)c3cccs3)c3nc4ccccc4nc32)c1	16.7%	i	3.0%	28.3%	21.5%	i
N#Cc1c(NC(=O)CCN2C(=O)c3ccccc3C2=O)oc(-c2ccccc2)c1-c1ccccc1	2.0%	i	-14.8%	-1.7%	0.3%	i
CCn1nc(C(=O)NNC(=O)c2ccc(OC(F)F)cc2)c2ccccc2c1=O	-2.3%	?	-2.0%	1.9%	15.7%	16.4µM*
CS(=O)(=O)c1nc(-c2ccccc2)cc(C(F)(F)F)n1	2.59µM*	?	?	20.6µM*	11.6µM*	?
CCCCNc1c(-c2ccc(OC)c(SC3CCCCC3)c2)nc2cc(C)ccn12	?	?	23.9%	18.4µM*	?	?
CC(=O)Nc1ccccc1OCC(=O)c1cc(C)n(Cc2cccs2)c1C	13.8%	4.61µM*	0.6%	-13.2%	2.59µM*	?
O=NN(C(=O)NCc1cccnc1)C1CCCCC1	.	i	.	20.2%	11.5%	i
Cc1occc1C(=O)NC(C)CCc1ccccc1 (stereo not given)	20.6µM*	i	0.5%	0.9%	-2.2%	i
O=C(NCC1CCCN1S(=O)(=O)c1cccs1)c1cccc(Cl)c1 (stereo not given)	8.3%	i	2.91µM*	-16.7%	-18.1%	?
CCN(CC)CCCNC(=O)c1ccc2c(Cl)c3c(nc2c1)CCCC3	9.0%	i	-1.3%	23.1µM*	29.1µM*	?
CS(=O)(=O)N(CC(=O)Nc1ccc(CC#N)cc1)c1ccc(C23CC4CC(CC(C4)C2)C3)cc1	?	i	-0.4%	?	10µM*	?
N=C1/C(=C/c2cccn2CCOc2ccccc2)C(=O)N=C2SC=C(c3ccccc3)N12	1.3µM*	?	18.4µM*	-28.2%	?	3.66µM*
Cc1c(Cl)c(C(=O)NC2C3CC4CC(C3)CC2C4)nn1C (stereo not given)	12.7%	i	-2.3%	8.7%	-19.3%	14.6µM*
CC(=O)c1c(C)oc2ccc(N(C(C)=O)S(=O)(=O)c3cccc4cccnc34)cc12	9.2%	?	?	?	25.9µM*	?
CC(=O)N1CCN(c2ccc(NC(=O)COc3ccc(Cl)cc3Cl)cc2)CC1	22.6%	i	2.4%	-7.5%	-25.7%	?
